# Measurements as given in the antibiotic and cytotoxicity screens of Wong et al. (2023).
# In all, about 39,000 compounds went through this assay and about 1,500 (3.8%) were called active. This is one part of a sample in which actives are shown more often than they occur.
# Test system: HSkMC (human skeletal muscle cells)
# Test: cytotoxicity call (relative viability < 0.9)
# Conditions: 10 µM
row,SMILES,cytotoxicity call
1,"C[C@]12CCC(=O)C[C@@H]1CC[C@@H]1[C@@H]2CC[C@]2(C)C(=O)CC[C@@H]12 [5alpha-ANDROSTAN-3,17-DIONE ]",inactive
2,COc1c2c(cc3c1OCO3)CC[N+](C)=C2.[Cl-],inactive
3,Cc1cccc2[nH]c(CCN)nc12,inactive
4,CN1[C@@H](CO)[C@@H]2c3ccccc3NC[C@@H]21,inactive
5,NCCc1ccncc1,inactive
6,CC12CCC(O)CC1CCC1C2CC(O)C2(C)C(C3=CC(=O)OC3)CCC12O (stereo not drawn),active
7,CCN1C[C@H]2CN(Cc3nccn3C)C[C@H]2C1=O,inactive
8,Cc1cc(C(C#N)c2ccc(Cl)cc2)c(Cl)cc1NC(=O)c1cc(I)cc(I)c1O (stereo not drawn),inactive
9,COc1cccc(N=[N+]=[N-])c1,inactive
10,CCOC1OC2OC3(C)CCC4C(C)CCC(C1C)C24OO3 (stereo not drawn),inactive
11,CCNC(=O)[C@H]1O[C@H](n2cnc3c(N)ncnc32)[C@@H](O)[C@@H]1O,inactive
12,O=C1CCN(C(=O)C2CCC2)CC1,inactive
13,COC(=O)C[C@H]1CC[C@@H]2NC[C@H](O)COC[C@H]2O1,inactive
14,C=C(C)[C@H]1O[C@H]2CC[C@@]3(C)[C@@](O)(CC[C@H]4[C@@H]5OC(C)(C)[C@H]6C[C@@H]7C(=C)Cc8c(Cl)cc9[nH]c(c5c9c8[C@@]76O)[C@@]43C)[C@]23O[C@@H]3[C@H]1O,inactive
15,[N-]=[N+]=NCc1ccccc1C[C@]1(C(=O)N2CCCCC2)N=C(c2ccc(OCCCO)cc2)O[C@H]1c1ccccc1N=[N+]=[N-],inactive
16,CC(=O)OC[C@]12CCC(C)=C[C@H]1O[C@@H]1[C@H](O)[C@@H](OC(C)=O)[C@@]2(C)[C@]12CO2,active
17,CC(C)(CN)CNc1ccc([N+](=O)[O-])c2cccnc12,inactive
18,Cn1ncnc2c(=O)n(C)c(=O)nc1-2,active
19,CC1(C)C(=O)C=CC2(C)C1=C(O)C(=O)C1(C)C2CCC2(C)C(c3ccoc3)CC3OC321 (stereo not drawn),active
20,NC[C@@H](CC(=O)O)c1ccccc1,inactive
21,CC(=O)[C@]12[C@@H]3CC=C[C@H]1N2CC3 (stereo partly drawn),inactive
22,Cl.c1cncc(C2CCCCN2)c1 (stereo not drawn),inactive

row,SMILES,cytotoxicity call
1,CCn1nc(-c2cccnc2)nc2c(=O)n(C)c(=O)nc1-2,active
2,O=C1C[C@H](c2ccccc2)[C@@H]2CNCCN12,inactive
3,C[C@@H]1O[C@@H](O[C@@H]2C[C@@H](O)[C@]3(CO)[C@H]4[C@H](O)C[C@]5(C)[C@@H](C6=CC(=O)OC6)CC[C@]5(O)[C@@H]4CC[C@]3(O)C2)[C@H](O)[C@H](O)[C@H]1O,active
4,C[C@]12C(=O)OC(=O)[C@]1(C)[C@H]1CC[C@H]2O1,active
5,N#C[C@]1(O)CN2CCC1CC2,inactive
6,Cc1ccc(OC(=O)N(C)C[C@@H]2OCc3ccccc3-c3c(n(C)c4ccccc34)C(=O)N([C@@H](C)CO)C[C@H]2C)cc1,inactive
7,C[C@@H]1CN([C@H](C)CO)C(=O)c2c(c3ccccc3n2C)-c2ccccc2CO[C@@H]1CN(C)C(=O)Oc1ccccc1,inactive
8,CC12C(=O)OC(=O)C1(C)C1CCC2O1 (stereo not drawn),inactive
9,CCCCSP(=O)(SCCCC)SCCCC,inactive
10,CC1(C)S[C@@H]2[C@H](N)C(=O)N2[C@H]1C(=O)O,inactive
11,Cn1cc(N2C[C@@H]3CN(CCO)C[C@@H]3C2=O)cn1,inactive
12,CC(=O)OCC1=C(C(=O)O)N2C(=O)[C@@H](NC(=O)CCC[C@@H](N)C(=O)O)[C@@H]2SC1,inactive
13,CC1=C[C@H]2O[C@@H]3[C@H](O)[C@@H](O[C@H]4O[C@H](CO)[C@@H](O)[C@H](O)[C@H]4O)[C@](C)([C@@]2(CO)CC1)[C@]31CO1,active
14,CCNS(=O)(=O)C(F)(F)C(F)(F)C(F)(F)C(F)(F)C(F)(F)C(F)(F)C(F)(F)C(F)(F)F,inactive
15,CO[C@H]1[C@@H](O)C[C@@H](O[C@H]2[C@@H](O)C[C@@H](O[C@H]3[C@@H](O)C[C@@H](O[C@H]4CC[C@@]5(C)[C@@H](CC[C@H]6[C@@H]5C[C@@H](O)[C@@]5(C)[C@H](C7=CC(=O)OC7)CC[C@@]65O)C4)O[C@@H]3C)O[C@@H]2C)O[C@@H]1C,active
16,Cc1cc(N(C)C)ccc1C[C@@H](C)N,inactive
17,O=C1[O][SbH]23[O]C(=O)[C@H]([O]2)[C@H]2[O][SbH]4([O]C(=O)[C@H]([O]4)[C@H]1[O]3)[O]C2=O,active
18,COP(=O)(OC)OC(Br)C(Cl)(Cl)Br (stereo not drawn),inactive
19,C[N+]1(C)CCCC(OC(=O)C(O)(c2ccccc2)c2ccccc2)C1.[Br-] (stereo not drawn),inactive
20,C[C@@H]1C(=O)O[C@H]2[C@H](O)[C@@]34[C@@H]5OC(=O)[C@@]3(O[C@@H]3OC(=O)[C@H](O)[C@@]34[C@H](C(C)(C)C)[C@H]5O)[C@@]12O,inactive
21,CN1C[C@@H](NC(=O)C2CC2)[C@H]2OCCC[C@H]21,inactive
22,CCC(=O)CCCCC[C@@H]1NC(=O)[C@H]2CCCCN2C(=O)[C@H]([C@@H](C)CC)NC(=O)[C@H](Cc2cn(OC)c3ccccc23)NC1=O,active

row,SMILES,cytotoxicity call
1,CCN1C(=O)/C(=C/c2ccc[nH]2)C(=O)NC1=S,inactive
2,OCCN[C@@H]1c2ccccc2[C@H]2CNC[C@H]21,inactive
3,[N-]=[N+]=NCc1ccccc1C[C@@]1(C(=O)NCCN2CCOCC2)N=C(c2ccc(OCCCO)cc2)O[C@@H]1c1ccccc1N=[N+]=[N-],inactive
4,NC(=O)CN1CC[C@@H](NC(=O)[C@@H]2CCCN2)C1=O,inactive
5,C[N+](C)(C)CCCCCCCCCC[N+](C)(C)C.[Br-].[Br-],inactive
6,COc1ccc(OC(=O)N(C)C[C@@H]2OCc3ccccc3-c3c(n(C)c4ccccc34)C(=O)N([C@H](C)CO)C[C@H]2C)cc1,active
7,CCN1C[C@@]2(C)CC[C@H](OC)C34[C@@H]2[C@H](O)[C@]2(OCO[C@@]25C[C@H](OC)[C@H]2C[C@]3(O)[C@@H]5[C@H]2O)[C@@H]14,inactive
8,CNC(=O)Oc1ccc2c(c1)C1(C)CCN(C)C1N2C (stereo not drawn),inactive
9,Cn1cc([C@@H](O)c2ccccc2)[n+](C)c1,inactive
10,CC[C@@H](C)C(=O)O[C@H]1[C@H](O)[C@H]2[C@@H](CN3C[C@@H](C)CC[C@@H]3[C@@]2(C)O)[C@H]2C[C@]34O[C@]5(O)[C@@H](OC(=O)[C@@](C)(O)[C@@H](C)O)CC[C@@]3(C)[C@@H]5[C@@H](OC(C)=O)[C@@H](OC(C)=O)[C@@H]4[C@@]21O,inactive
11,Cc1scc(CCN)c1C,inactive
12,CCCCCCCCCC(=O)O[C@@H]1[C@@H](C)[C@@]2(O)[C@@H](C=C(CO)C[C@]3(O)C(=O)C(C)=C[C@@H]23)[C@@H]2C(C)(C)[C@]12OC(=O)CCCCCCCCC,inactive
13,Cc1ccc(OC(=O)N(C)C[C@@H]2OCc3ccccc3-c3c(n(C)c4ccccc34)C(=O)N([C@H](C)CO)C[C@@H]2C)cc1,inactive
14,COC(=O)C[C@H]1CC[C@H]2NC[C@H](O)COC[C@@H]2O1,inactive
15,CC(=O)OCC1=C(C(=O)[O-])N2C(=O)C(NC(=O)CCCC(N)C(=O)[O-])C2SC1.[Zn+2] (stereo not drawn),inactive
16,COC(=O)C[C@](O)(CCC(C)(C)O)C(=O)O[C@@H]1C(OC)=C[C@]23CCCN2CCc2cc4c(cc2[C@H]13)OCO4,active
17,Cn1cc([C@@]23C[C@]2(C)COC3=O)cn1,inactive
18,C=C(C)C1Cc2c(ccc3c2OC2COc4cc(OC)c(OC)cc4C2C3=O)O1 (stereo not drawn),inactive
19,C=C(C)C1C2OC(=O)C1C1(O)CC3OC34C(=O)OC2C14C (stereo not drawn),inactive
20,NCCc1ccc(S(N)(=O)=O)cc1,inactive
21,C[N+](C)(C)CCCl,inactive
22,CCOC(OCC)P(=O)(O)CCCN,inactive

row,SMILES,cytotoxicity call
1,C[C@H](N)[C@H](O)c1ccc(O)c(O)c1,inactive
2,CCCCC[C@H]1C(=O)O[C@H](C)[C@H](NC(=O)c2cccc(NC=O)c2O)C(=O)O[C@@H](C)[C@@H]1OC(=O)CC(C)C,inactive
3,Cc1cc(O[C@@H]2O[C@H](CO)[C@@H](O)[C@H](O)[C@H]2O)c2c3c(c(=O)oc2c1)CCC3,inactive
4,C1COC2(CCOCC2)CN1,inactive
5,COc1ccc2c(c1)C[C@H](N)C2,inactive
6,CCC(=O)CCCCC[C@@H]1NC(=O)[C@H]2CCCCN2C(=O)[C@H]([C@H](C)CC)NC(=O)[C@H](Cc2cn(OC)c3ccccc23)NC1=O,active
7,N#Cc1c(Cl)c(Cl)c(Cl)c(C#N)c1Cl,active
8,N#C[C@H](O[C@@H]1O[C@H](CO[C@@H]2O[C@H](CO)[C@@H](O)[C@H](O)[C@H]2O)[C@@H](O)[C@H](O)[C@H]1O)c1ccccc1,inactive
9,OCC(Br)(Br)Br,inactive
10,O=[As]O[As]=O (stereo not drawn),inactive
11,Nc1ccc2c(c1)CNCC2,inactive
12,CC1=C2CC3C(CC=C4CC(O)CCC43C)C2CCC12OC1CC(C)CNC1C2C (stereo not drawn),inactive
13,N[C@@H](Cc1ccc(O)cc1)C(=O)NCC(=O)NCC(=O)O,inactive
14,CCC1(C2OC(C3OC(O)(CO)C(C)CC3C)CC2C)CCC(C2(C)CCC3(CC(O)C(C)C(C(C)C(OC)C(C)C(=O)[O-])O3)O2)O1.[Na+] (stereo not drawn),inactive
15,Cl.OC1CCCCC1N1CCC(c2ccccc2)CC1 (stereo not drawn),inactive
16,Cl.Cn1c(CCCC(=O)O)nc2cc(N(CCCl)CCCl)ccc21,inactive
17,NCc1cc(=O)[nH]o1,inactive
18,CCC1(c2ccccc2)C(=O)NC(=O)NC1=O,inactive
19,Cn1ccnc1CN1CCC[C@]2(CCNC2=O)C1,inactive
20,CC(C)(C)OC(=O)N1C[C@H]2C[C@@H]1CN2,inactive
21,CC(=O)NN1Cc2ccccc2C1=N,inactive
22,O=[N+]([O-])c1cc([As](=O)(O)O)ccc1O,inactive
